Compounds with a hit are over-represented: about 5.5% of the library has one in this group of screens.
Sfp inh – Sfp phosphopantetheinyl transferase inhibition. Q9F4F7. Biochemical Sfp PPTase activity, qHTS. Potency, µM, without a hit: largest response in the series, negative = inhibition, actives largely listed as inhibitors. 310,000 tested, 3.5% active;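 also: the enzyme is Sfp with the accession as filed and its product quenches rhodamine fluorescence; potency is read from the fitted curve at half-maximal effect; 0% = enzyme reaction without inhibitor and -100% = no enzyme wells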
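Fluorescence-quenching assay: 15 nM Sfp-PPTase preincubated 15 min at room temperature with compound, then 5 uM rhodamine-CoA and 12.5 uM BHQ-2-labelled YbbR peptide added. Fluorescence (ex 525/em 598 nm) read at start and after 30 min; difference gives rate.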
Giardia killer – Giardia lamblia killing; 340,000 tested, 0.15% active; Giardia lamblia trophozoite viability; activity change, % at 7.66 µM, hits read low; in the data active = activity change below about -80%; inconclusive = between about -30% and that limit;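 also: parasites exposed to compound for two days anaerobically before the ATP read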
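Compounds were tested on trophozoites seeded at 100 cells/well and held 48 hrs at 37 deg C anaerobically. An ATP-based luminescent kit measured the remaining live cells.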
ELG1 repair inh – inhibitors of ELG1-dependent DNA repair in HEK293T cells. HEK293T ELG1-luciferase reporter, luminescence, 16 h; DNA damage induced by 5-fluorouridine. Potency, µM (top dose mostly 46.1 µM), for the others: at the top dose activity change, negative = inhibition, hits mostly inhibitors. 330,000 tested, 2.3% active; also: potency is read from the fitted curve at half-maximal effect; nearly all actives have a fitted effect of over 55% in size
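Cells (2,000 per well) received 5-fluorouridine plus test compound or DMSO and were incubated 16 hr at 37 °C, 5% CO2. Luciferase activity was read by luminescence 30 min after ONE-Glo addition; signal suppression marked inhibition of damage-induced ELG1 function.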
Coupling enz – inhibits coupling enzyme system, counter-screen for aldolase hits | coupling enzyme system counterscreen, AmpLite Red fluorescence | activity change, negative = inhibition, % at 58.2 µM, hits read low | 290,000 tested, 0.67% active | AID 2472; in the data active = activity change below about -30%
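Counterscreen of the coupled detection system alone, without aldolase: glyceraldehyde-3-phosphate coupling enzymes plus AmpLite Red readout. Compounds at 57.5 uM final, 10 min RT preincubation, 20 min RT reaction, fluorescence 525/598 nm.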
* marks the source's active call; other numbers are inactive results; ? = inconclusive; nt = no result given. Unless noted, calls follow the shape of the dose curve; as a rule, active = well fitted curve in the direction sought with a large enough effect; inconclusive = small, poorly fitted or top-dose-only effect, or another doubt; inactive = no such curve, though single readings can be large; an effect the other way counts as inactive or inconclusive. Unless noted, % is scaled to controls: 0 for no effect and ±100 for the full control effect.

SMILES	Sfp inh	Giardia killer	ELG1 repair inh	Coupling enz
COc1cc2sc(-c3ccc(S(C)(=O)=O)cc3)c(C(=O)NCCCCO)c2cc1OC	nt	19	?	nt
Cn1c(=O)c2c(nc(N/N=C/c3ccc(OC(=O)c4ccco4)cc3)n2Cc2ccccc2)n(C)c1=O	?	0	21µM*	-11
COc1ccc2c(c1)C(=O)Cc1ccccc1O2	nt	-5	nt	nt
CC1=C(C(=O)Nc2cc(C(=O)N3CCN(c4cccc(C)c4C)CC3)ccc2C)SCCO1	-5%	-13	18µM*	nt
S=c1[nH]nc(-c2cccnc2)n1/N=C/C=C/c1ccco1	16µM*	5	-7%	-11
Cc1ccc(NC(=O)c2ccc([N+](=O)[O-])cc2)cc1S(=O)(=O)N(C)C	-1%	-22	18µM*	-3
COc1ccc(C2=NOC(C)(c3sc(-c4ccc(Cl)cc4)nc3C)C2)cc1 (stereo not given)	nt	11	nt	nt
Cc1nc(SCC(=O)c2ccccc2)n[nH]1	56µM*	3	26%	5
Cc1noc(C)c1COc1ccccc1C(=O)N(C)Cc1ccco1	nt	-20	?	nt
CCOC(=O)N1CCC(NC(=O)c2ccc3c(c2)N(Cc2ccccc2)CCS3)CC1	-25%	13	15µM*	4
O=C(Nc1cccc(F)c1)N1CC[C@@]2(CCCN(C(=O)c3cc(C(F)(F)F)cc(C(F)(F)F)c3)C2)C1	9%	nt	nt	0
Cc1ccc(/C=C/C(=O)c2c(C)cc(C)[nH]c2=O)cc1	6%	-7	21µM*	2
Nc1c(C(=O)c2ccccc2)sc2snc(SCC(=O)c3ccccc3)c12	40µM*	14	13%	5
Cc1ccccc1CNC(=O)Nc1ccc(Cl)cc1	16%	-2	?	2
O=C1Nc2ccccc2C1=NN1CCCCCC1	nt	10	nt	nt
CCCCc1ccc(NC(=O)CSC2=C(C#N)C(c3ccco3)C3=C(CCCC3=O)N2)cc1 (stereo not given)	7.9µM*	-21	18µM*	3
COc1cc(O)cc(OC)c1OC	-4%	nt	nt	-33*
CC(C)C(=O)Nc1sc2c(c1C#N)CCCCC2	32µM*	5	?	-9
Nc1nonc1C(=O)N/N=C/c1ccc(-c2cccc(C(=O)O)c2)o1	56µM*	nt	?	1
Cc1ccc(Sc2cnccc2C#N)cc1	6%	-1	11%	-1
Cn1c(=O)c(-c2cccs2)nc2cnc(Oc3ccccc3)nc21	9%	nt	nt	-1
CC(C)CN(C(=O)COC(=O)CCC(=O)c1ccc(Cl)cc1)c1c(N)n(Cc2ccccc2)c(=O)[nH]c1=O	nt	33	15%	nt
Cc1ccc(-c2csc(NC(=O)c3ccc(-c4ccccc4)cc3)n2)o1	22µM*	18	-2%	-8
Cc1cccc(OCC(=O)NNc2c3ccccc3nc3ccccc23)c1	-16%	-9	15µM*	1
CCCCCc1ccc(OCCC[n+]2ccccc2)c(CCCCC)c1	16µM*	-11	?	0
SMILES	Sfp inh	Giardia killer	ELG1 repair inh	Coupling enz
Clc1ccc(Nc2nc(N3CCOCC3)nc(N3CCOCC3)n2)cc1Cl	?	-25	1.6µM*	nt
Cc1cccc(Nc2nc(-c3sc(C)nc3C)cs2)c1	-20%	-6	?	-7
CCOC(=O)N1CCC(NC(=O)c2ccc3c(c2)N(Cc2ccc(C)cc2)CCS3)CC1	9%	-18	?	0
O=c1c(O)c(-c2ccc(O)c(O)c2)oc2c(OC[C@@H]3O[C@@H](O)[C@@H](O)[C@H](O)[C@H]3O)c(O)cc(O)c12	56µM*	nt	nt	7
O=C1c2ccccc2C(=O)c2c1ccc(O)c2O	-1%	-16	nt	0
O=C1CC2CC1C(C(=O)O)C2C(=O)O (stereo not given)	nt	-19	nt	nt
COc1ccc(C2C(C(=O)/C=C/c3ccco3)=C(O)C(=O)N2CCN2CCOCC2)cc1 (stereo not given)	-30%	-11	-12%	-24
COc1ccc(CNC(=O)C(c2ccco2)N(Cc2ccccc2)C(=O)Cc2cccs2)cc1 (stereo not given)	20%	-7	18µM*	-2
COc1ccc(OC)c(NC(=O)CCN2CCN(C)CC2)c1	-13%	0	-5%	1
O=C(NNC(=O)C1[C@H]2CCCC[C@@H]12)Nc1cccc2ccccc12 (stereo not given in full)	23%	17	26µM*	-1
CC1CCCN(C(=O)C2CCN(S(=O)(=O)c3cccs3)CC2)C1 (stereo not given)	nt	2	19%	nt
COc1ccc(NC(=O)Cc2ccccc2F)cc1S(=O)(=O)N1CCCCC1	nt	22	?	nt
C=CCn1c(COc2ccc(F)cc2)nnc1SCC(=O)NC1CCS(=O)(=O)C1 (stereo not given)	nt	2	13%	nt
O=C(Nc1nc2c(F)cccc2s1)C1CC1	-12%	32	?	3
Cc1ccc(C2CC(=O)N3CN(Cc4ccco4)CSC3=C2C#N)cc1 (stereo not given)	2.2µM*	-12	4%	-21
CC1CCCCN1CCCOC(=O)c1ccccc1 (stereo not given)	-3%	nt	nt	nt
O=c1[nH]c(-c2ccncc2)nc2ccccc12	14µM*	3	13%	0
CC1(C)Cc2nc3sc(C(=O)NCCCO)c(N)c3cc2CS1	40µM*	15	?	-7
Cc1c(NC(=O)CSC2=C(C#N)C(c3ccccc3F)CC(=O)N2)c(=O)n(-c2ccccc2)n1C (stereo not given)	14%	10	-3%	1
COc1ccc(-c2[nH]ncc2CN2CCN(Cc3cccs3)CC2)cc1F	2%	10	21µM*	-1
CCc1ccc(CCC(=O)Nc2ccc(Cl)cc2)o1	-6%	-15	23%	0
CCc1noc(C)c1C(=O)N(CC)CC(=O)Nc1cc(Cl)ccc1C	nt	13	8%	nt
CCCc1cc(=O)oc2cc(C)cc(OCC(=O)Nc3ccc(CN4CCOCC4)cc3)c12	18%	-19	15µM*	nt
O=C(O)CCNc1nc(C(F)(F)F)nc2ccccc12	19%	0	4%	7
CCCSc1ccc([C@H]2N[C@@](CC(C)C)(C(=O)OC)[C@H]3C(=O)N(CC)C(=O)[C@@H]23)cc1	nt	25	-13%	nt
CN(C(=O)CSc1nncc2ccccc12)c1ccccc1	nt	1	4%	nt
COc1cc(NC(=O)C2=C(N3CCOCC3)/C(=C\c3ccc(Br)cc3)CC2)cc(OC)c1OC	?	2	18µM*	2
CCN(CC)CCNC(=O)c1ccc2c(c1NCCO)C(=O)c1ccccc1C2=O	-13%	-12	13µM*	-31*
CCCN(CCC)C(=O)CC(c1ccccc1)c1ccco1 (stereo not given)	45µM*	-25	2%	-4
c1ccc(Oc2ccc(-c3ccnc4nc(N5CCOCC5)nn34)cc2)cc1	-12%	0	18µM*	0

Compound activity deposited in PubChem BioAssay by National Center for Advancing Translational Sciences (NCATS).
